Assay outcomes deposited in PubChem BioAssay by several laboratories.
CYP2C9 activ = human CYP2C9 activators, primary screen, biochemical, luminescence. AID 1024, 2008. activation factor at 5 µM. 96,000 compounds, 1.4% hits. recombinant CYP2C9, luciferin-H conversion; stronger effect = higher value; factor 1 = untreated enzyme, 0 = blocked;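 active means activation factor of 2 or more for CYP2C9 at a 5 µM dose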;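 further: 0 = sulfaphenazole-blocked wells and 1 = vehicle-only wells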
Target sequence (P11712 whole entry, looked up): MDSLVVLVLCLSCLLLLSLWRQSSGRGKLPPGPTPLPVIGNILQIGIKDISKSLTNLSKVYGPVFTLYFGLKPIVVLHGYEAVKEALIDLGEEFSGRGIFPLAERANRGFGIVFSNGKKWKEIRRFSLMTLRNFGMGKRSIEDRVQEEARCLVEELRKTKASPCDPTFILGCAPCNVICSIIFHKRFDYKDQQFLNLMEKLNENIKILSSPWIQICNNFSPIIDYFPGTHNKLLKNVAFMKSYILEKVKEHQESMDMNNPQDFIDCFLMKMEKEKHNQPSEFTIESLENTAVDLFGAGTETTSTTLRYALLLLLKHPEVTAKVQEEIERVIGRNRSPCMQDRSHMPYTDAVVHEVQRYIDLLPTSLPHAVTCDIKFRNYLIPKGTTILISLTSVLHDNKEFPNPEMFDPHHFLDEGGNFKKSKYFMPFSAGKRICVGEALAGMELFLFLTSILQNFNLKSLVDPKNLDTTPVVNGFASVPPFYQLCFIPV
CYP2C9 inh = blockers of cytochrome P450 2C9 activity – biochemical, luminescence, ADME assay, primary screen. P11712. CYP2C9 Supersomes, luciferin-H conversion. inhibition, % at 5 µM. 96,000 compounds, 20% hits. AID 777, 2007;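 active means blocking of liver enzyme CYP2C9 beyond about 50% at 5 µM, limit read from the data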
CYP2C19 activ = human CYP2C19 activators, primary screen, biochemical, luminescence; Cytochrome P450 2C19 (Homo sapiens), P33261; recombinant CYP2C19, luciferin-H EGE luminescence; stronger effect = higher value; 0 = fully inhibited enzyme, 1 = untreated enzyme; activation factor at 5 µM; 96,000 tested, under 10 active; AID 1025, 2008;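 active means activation factor of at least 2 at 5 µM in the primary screen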;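 further: 0 = wells with 2.5 mM tranylcypromine and 1 = vehicle-only wells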
PostGolgi yeast = phenotypic screen on post-Golgi transport, primary screen; inhibition, % at 10 µM; 98,000 compounds, 0.9% hits; post-Golgi transport phenotypic cell assay; AID 739, 2007;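 further: yeast cells grown in 1536-well plates; yeast grown about 18 h at 30C before absorbance read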
CYP2C19 inhib = blockers of cytochrome P450 2C19 activity – biochemical, luminescence, ADME assay, primary screen; CYP2C19 Supersomes, luciferin-H EGE luminescence, 30 min; inhibition, % at 5 µM; 96,000 compounds, 21% hits; AID 778, 2007;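 active means CYP2C19 inhibition above a set limit at 5 µM in the primary screen, cut at about 50% in these data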;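 further: plate controls were negative control wells for no effect and 2.5 mM tranylcypromine positive control for full effect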
PostGolgi ctrl = growth inhibition of yeast control strain, primary screen, counter-screen for post-Golgi transport modulator project. 98,000 compounds, 5% hits. inhibition, % at 10 µM. efflux-deficient yeast background strain, growth absorbance A615, 16 h
An asterisk follows results filed as active; nt = no result shown. Only some compounds are listed: those with a hit (about 32% of all), similar ones and a draw of the others. Unless noted, no stated cut-off is given here; in the data, active means inhibition above about 30%; inactive means the rest.

SMILES | CYP2C9 activ | CYP2C9 inh | CYP2C19 activ | PostGolgi yeast | CYP2C19 inhib | PostGolgi ctrl
CC1(C(=O)NCc2cccnc2)CCC(=O)N1Cc1cccs1 (configuration not stated) | 0.9 | 8 | 0.5 | 1 | 52* | 7
COn1c(SCc2ccccc2)nc2ccccc2c1=O | 0.6 | 38 | 0.6 | 5 | 35 | 0
COc1ccc(N2CCN(CCCNS(=O)(=O)c3c(C)noc3/C=C/N(C)C)CC2)cc1 | 0.4 | 62* | 1 | -1 | 1 | -6
Nc1c(C(=O)NCc2ccco2)c2nc3ccccc3nc2n1CCc1ccc(F)cc1 | 0.4 | 58* | 0.6 | 6 | 43 | 15
CC(c1ccccc1)n1c(-c2ccncc2)n[nH]c1=S (configuration not stated) | 0.3 | 65* | 0.2 | -10 | 78* | 12
CCn1cc(SCC(N)=O)c2ccccc21 | 1.7 | -69 | 1.2 | -18 | -18 | 7
O=C1/C(=C/c2ccccc2)NC(=S)N1C(c1ccccc1)c1ccccc1 | 0.4 | 60* | 0.9 | 1 | 15 | -1
COc1cc(CNc2ccccc2SC)ccc1O | 0.7 | 34 | 0.1 | 7 | 87* | -23
CCOC(=O)/C=C(\C)Sc1cc(=O)oc2ccccc12 | nt | nt | nt | 8 | nt | 33*
CCOC(=O)N1CCN(C(=O)c2ccc(N3CCCC3=O)cc2)CC1 | 1 | 2 | 1 | 6 | 0 | 5
O=C(c1cn(-c2ccccc2)nc1-c1cccs1)N1CCOCC1 | 0.6 | 38 | 0.9 | 2 | 15 | -5
COc1ccc(C2C(C(C)=O)=C(C)N=c3s/c(=C\c4ccco4)c(=O)n32)c(OC)c1 (configuration not stated) | 0.2 | 78* | 0.5 | -12 | 53* | 23
COc1cc(C)c(CNc2cccc(C)c2)cc1C | 0.3 | 71* | 0.1 | -12 | 93* | 1
COCC(=O)n1nc(NCc2ccc(OC)cc2)nc1NCc1ccc(OC)cc1 | 0.6 | 37 | 0.8 | 49* | 21 | 87*
CCc1ccc2[nH]c(=O)c(CN(Cc3nnnn3C3CCCC3)C3CCCCC3)cc2c1 | 0.2 | 82* | 0.2 | -1 | 76* | 16
COc1ccccc1CNC(=O)C1CC(c2c(Cl)cccc2Cl)=NO1 (configuration not stated) | 2.2* | -115 | 0.2 | 2 | 84* | 7
COc1ccc(OC(C)C(=O)N2CCOCC2)cc1 (configuration not stated) | 1 | -3 | 0.8 | 5 | 15 | 15
CCOc1ccc(S(=O)(=O)NCC(=O)N(C)Cc2cccnc2)cc1 | 1 | -2 | 0.7 | -4 | 29 | 11
COC(=O)CCc1c(C)c(C#N)c2nc3ccccc3n2c1N1CCCC1 | 0.6 | 37 | 0.9 | 14 | 9 | 15
C=C(C)COc1ccc(-c2ncncc2Oc2ccc(OC)cc2)c(O)c1 | 0 | 98* | 0.1 | 66* | 92* | 19
O=C(Cn1cnnn1)Nc1ccccc1Cc1ccccc1 | nt | nt | nt | 0 | nt | 0
Cc1csc2ncc(C(=O)NCc3ccco3)c(=O)n12 | nt | nt | nt | 17 | nt | -2
CCOC(=O)N1CCC(N2Cc3cccc(C(=O)NCc4ccccc4OC)c3C2=O)CC1 | nt | nt | nt | 2 | nt | 22
CC(C)Oc1cccc(C(=O)O)c1 | 0.9 | 6 | 1 | -3 | 1 | -3
COc1ccc(-n2nc(N)c3c(=O)oc(N(C)C)nc32)cc1 | 0.8 | 21 | 0.6 | 1 | 40 | 8
SMILES | CYP2C9 activ | CYP2C9 inh | CYP2C19 activ | PostGolgi yeast | CYP2C19 inhib | PostGolgi ctrl
Cc1ccc(S(=O)(=O)N(C)c2ccc(NS(C)(=O)=O)cc2)cc1 | 2* | -100 | 0.3 | 7 | 66* | 7
COc1ccc(N(CC(=O)N2CCc3ccccc32)S(=O)(=O)c2c(C)n[nH]c2C)cc1 | 0.2 | 76* | 0.6 | 4 | 40 | 10
Cc1ccc(N/C=C/C(=O)c2ccc(C)cc2)cc1 | 0.8 | 19 | 0.7 | 13 | 30 | 22
CC(C)N(Cc1nc(-c2ccc(Cl)cc2)no1)C(=O)C(c1ccccc1)c1ccccc1 | 0.5 | 54* | 0.6 | 0 | 38 | 20
CN(CCO)C(=O)CCC(=O)Nc1ccc(S(N)(=O)=O)cc1 | 1.3 | -25 | 1.1 | 1 | -9 | -5
CCOC(=O)N1CCN(Cc2nc3c(c(=O)n(C)c(=O)n3C)n2Cc2cc(C)ccc2C)CC1 | 0.9 | 12 | 0.7 | nt | 27 | nt
Cc1ccc(S(=O)(=O)Nc2ccc(S(=O)(=O)N3CCCC3)cc2)cc1 | 0 | 98* | 0.3 | 0 | 68* | 0
Cn1c(COc2ccccc2)nnc1SCc1nc2ccccc2[nH]1 | 0.9 | 6 | 0.6 | 1 | 35 | 17
N#Cc1cnn(-c2nc3sc4c(c3c(=O)[nH]2)CCCC4)c1N | 0.9 | 10 | 1 | 14 | 3 | 18
CCSc1nnc(NC(=O)c2ccc3c(c2)OCO3)s1 | 0.8 | 19 | 0.8 | 10 | 19 | 41*
O=c1c2ccccc2n(Cc2cccc(F)c2)c(=O)n1C1CCCC1 | 0.7 | 27 | 0.7 | 10 | 32 | 40*
CCC(c1nnnn1Cc1ccc2c(c1)OCO2)N1CCN(c2ccccc2)CC1 (configuration not stated) | 0.2 | 81* | 0.3 | 2 | 68* | 22
COc1ccc(C)cc1NC(=O)CSc1nnc(CC(=O)Nc2ccccc2C)n1C | 1.6 | -58 | 0.3 | -2 | 66* | 15
CCOC(=O)c1cncc(NC(=O)c2ccccc2)c1 | 1 | 2 | 0.8 | 4 | 21 | -1
COC(=O)CSc1nnc([C@H](Cc2ccccc2)NC(=O)OC(C)(C)C)o1 | 1 | 2 | 0.9 | 4 | 12 | 2
Cc1cc(-n2ccnc2)n2c(nc3ccccc32)c1C#N | 1 | 4 | 1 | 4 | 4 | -6
Cc1ccc(-c2csc3nnc(SCC(=O)NCc4ccc5c(c4)OCO5)n23)cc1 | 0.6 | 44 | 0.7 | -4 | 26 | 25
COc1ccc(N2CCN(C(=O)c3c(-c4ccccc4)noc3C)CC2)cc1 | nt | nt | nt | 0 | nt | 0
Nn1cnnc1SC1CCCCC1NS(=O)(=O)c1ccccc1 (configuration not stated) | 0.9 | 11 | 0.2 | -5 | 81* | 2
Cc1ccccc1Cn1c(=N)n(CC(=O)c2ccco2)c2ccccc21 | 1 | 0 | 1 | -1 | 3 | 7
Cc1cc(N2CC(=O)N(CCc3ccccc3)C(=O)C2)n2ncnc2n1 | 1 | 2 | 1.1 | 1 | -7 | 11
